Peg3 prom inh: reduces Peg3 promoter-driven luciferase expression in HeLa; HeLa PEG-Prom luciferase reporter, luminescence, overnight; inhibition, % at 20 µM; actives 1.7% (n = 360,000); AID 588405;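 active = inhibition of at least 50% at 20 µM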
KKLEB tox: counter-screen for CF NF-kB inhibitors: cytotoxicity; KKLEB CF airway cells viability, ATPlite luminescence, overnight; stronger effect = lower value; cells stimulated with P. aeruginosa culture filtrate; AID 602141; actives 0.36% (n = 360,000); activity change (cytotoxicity), % at 5 µM;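 active = corrected activity change at or below -50% at 5 µM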
TROY NFkB inh: TROY signaling inhibition. Q293 LMP1-TROYcd NF-kB luciferase reporter, 4 h. inhibition, % at 10 µM. actives 0.98% (n = 360,000). AID 1347056;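 active = compounds whose plate-normalised and pattern-corrected inhibition of the luciferase reporter signal at the single screening dose is 50% or more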
TWEAK Fn14 block: blocks TWEAK-Fn14 interaction in a reporter cell assay; TWEAK-stimulated Fn14 reporter cells, luciferase luminescence, 8 h; inhibition, % at 10 µM; actives 2% (n = 360,000); AID 1159606; in the data active = inhibition above about 50%
HIF-2a inh: HIF-2a inhibition. actives 0.72% (n = 360,000). inhibition, % at 18.8 µM. 786-0 RCC cells HIF-2a reporter, luciferase luminescence, overnight. AID 624352;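 active = inhibition of the luminescence signal of 40% or more relative to plate controls, in a single-dose primary screen at 18.75 µM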
CF NFkB inh: inhibitors of cystic fibrosis induced NF-kB. KKLEB NF-kB-GFP reporter, PAF-induced, GFP fluorescence overnight. inhibition, % at 5 µM. actives 0.86% (n = 360,000). AID 588850;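 active = at least 50% inhibition at 5 µM, scaled per plate between neutral and stimulator controls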;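 note: PAF is a Pseudomonas aeruginosa culture filtrate used as stimulus; plate controls were PAF-stimulated DMSO wells for no effect and unstimulated DMSO wells for full effect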
Mdm2 MdmX conf: Mdm2/MdmX (human) interaction inhibition, confirmed; inhibition, % at 8 µM; shares compounds with HIF-2a inh; actives 99% (n = 740); SaOS-2 split-luciferase Mdm2/MdmX complementation, luminescence; AID 504601;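 active = mean inhibition of the luminescence signal across two replicates at or above 26 percent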
Target sequence (O15151 whole entry, looked up): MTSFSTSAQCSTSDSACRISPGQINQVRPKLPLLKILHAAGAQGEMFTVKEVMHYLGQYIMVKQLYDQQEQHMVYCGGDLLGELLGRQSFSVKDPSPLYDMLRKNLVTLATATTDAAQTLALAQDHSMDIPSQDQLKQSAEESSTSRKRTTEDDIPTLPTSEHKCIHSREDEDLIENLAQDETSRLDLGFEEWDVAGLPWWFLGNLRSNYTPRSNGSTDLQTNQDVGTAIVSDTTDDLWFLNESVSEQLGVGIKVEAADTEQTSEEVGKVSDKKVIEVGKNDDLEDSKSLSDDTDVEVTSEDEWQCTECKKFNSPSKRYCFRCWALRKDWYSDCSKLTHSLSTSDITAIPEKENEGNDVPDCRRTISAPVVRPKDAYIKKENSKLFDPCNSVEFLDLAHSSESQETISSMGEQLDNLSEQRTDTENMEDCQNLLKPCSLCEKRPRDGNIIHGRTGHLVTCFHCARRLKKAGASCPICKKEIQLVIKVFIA
Target sequence (Q00987 whole entry, looked up): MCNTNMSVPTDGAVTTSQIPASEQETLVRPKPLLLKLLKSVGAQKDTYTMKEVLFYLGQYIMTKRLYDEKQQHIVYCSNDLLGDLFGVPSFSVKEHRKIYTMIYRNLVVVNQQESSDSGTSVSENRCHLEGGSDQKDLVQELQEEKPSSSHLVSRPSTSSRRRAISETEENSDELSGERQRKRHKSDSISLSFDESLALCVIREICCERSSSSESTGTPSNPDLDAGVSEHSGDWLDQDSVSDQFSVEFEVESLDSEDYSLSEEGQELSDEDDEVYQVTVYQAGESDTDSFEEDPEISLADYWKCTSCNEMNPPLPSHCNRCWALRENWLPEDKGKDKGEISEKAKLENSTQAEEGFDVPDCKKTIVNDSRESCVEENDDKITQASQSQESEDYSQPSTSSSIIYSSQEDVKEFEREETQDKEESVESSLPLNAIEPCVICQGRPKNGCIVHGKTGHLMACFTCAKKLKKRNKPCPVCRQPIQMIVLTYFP
HIF-2a inh conf: confirmation of HIF-2a inhibitors. shares compounds with HIF-2a inh. 786-0 RCC cells, HIF-2a luciferase reporter luminescence, overnight. inhibition, % at 18.8 µM. actives 56% (n = 1,800). AID 651580;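 active = mean inhibition across four replicates of at least 40 percent at the single tested concentration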
HIF-1a cs: inhibits HIF-1a reporter, a counter-screen for HIF-2a inhibitors; MiaPaCa-2 HIF-1a luciferase reporter, desferoxamine, overnight; shares compounds with HIF-2a inh; actives 72% (n = 1,800); inhibition, % at 18.8 µM;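 active = mean inhibition of the reporter signal across four replicates at the single tested dose of 50% or more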
Starred values were filed as active, the others as inactive; nt = no result shown. Compounds with a hit are over-represented: about 4% of the library has one in this group of screens.

SMILES	Peg3 prom inh	KKLEB tox	TROY NFkB inh	TWEAK Fn14 block	HIF-2a inh	CF NFkB inh	HIF-2a inh conf	HIF-1a cs	others
CCOC(=O)C1CCN(c2cc3c(cc2NC(=O)c2ccccc2)n(C)c(=O)n3C)CC1	44	-13	8	7	9	12	nt	nt
CCC[C@H](CN[C@@H](CNC)[C@H](C)CC)NCCc1cc(C(F)(F)F)cc(C(F)(F)F)c1	99*	-49	-7	-72	12	13	nt	nt	Mdm2 MdmX conf=103*
COC(=O)c1ccc(CN2C(=O)NC3(CCCc4ccccc43)C2=O)o1 (configuration not stated)	0	1	17	5	13	8	nt	nt
CCCCCCCCCCCCCCCC[N+](C)(C)CC	102*	19	33	41	59*	83*	46*	98*
CC(Sc1ccc(Cl)cc1)C(=O)Nc1ccc2c(c1)OCO2 (configuration not stated)	-17	-4	-22	-7	-36	-1	nt	nt
CCOC(=O)[C@H]1[C@H]2COc3ccc(C)cc3[C@@H]2N2C(=O)c3cc(F)c(F)cc3NC(=O)[C@@]12C	14	-5	-4	-10	0	4	nt	nt
CC(C)(C)C(=O)/C(=C/c1ccc(Cl)cc1)n1cncn1	105*	-23	20	77*	93*	48	88*	98*
O=C(CCCn1c(=S)[nH]c2ccsc2c1=O)Nc1ccc(F)cc1	7	-15	-5	-8	13	12	nt	nt
N/C(=N\OC(=O)c1ccc(Br)cc1)c1ccccc1	-250	-8	-7	27	-262	-6	nt	nt
CC1(C)C(=O)Nc2ccccc2N1C(=O)Cn1ncc(Cl)c(Cl)c1=O	40	6	-23	17	5	7	nt	nt	Mdm2 MdmX conf=58*
CCCNC(=O)C1(CC2CC(c3ccccc3)=NO2)CCN(C(=O)Cc2ccc(F)cc2)CC1 (configuration not stated)	9	8	-12	-5	-3	1	nt	nt
O=C(NCc1ccc(F)cc1)C(=O)NCC1OCCN1S(=O)(=O)c1cc(F)ccc1F (configuration not stated)	6	-10	7	3	1	10	nt	nt
O=C(NCc1ccco1)c1sc(=S)n2c1[nH]c(=O)c1ccccc12	10	-5	17	7	-27	33	nt	nt
COc1ccccc1C(C[N+](=O)[O-])c1c(N)n(C)c(=O)n(C)c1=O (configuration not stated)	104*	-9	31	52*	74*	48	56*	-3
c1csc(C2=Nn3c(nnc3-c3ccncc3)SC2)c1	-12	-16	47	69*	-1	66*	nt	nt	Mdm2 MdmX conf=93*
O=C(N/N=C/c1cccc(OC(=O)c2ccc3c(c2)OCO3)c1)c1cncc(Br)c1	6	13	-33	-16	4	3	nt	nt
CC(=O)c1cccc(OCC(O)CNCCc2ccc(Cl)cc2)c1 (configuration not stated)	-10	-3	0	-22	12	-18	nt	nt
CN1C/C(=C/c2ccncc2)C(=O)/C(=C/c2ccncc2)C1	6	7	9	8	18	-2	nt	nt
CCS(=O)(=O)c1ncc(Cl)c(C(=O)Nc2ccc(C)cc2)n1	101*	-86*	67*	90*	92*	92*	97*	72*	Mdm2 MdmX conf=101*
Cc1cc(N2C(=O)C(O)=C(C(=O)c3ccc(C)o3)C2c2cccc(Cl)c2)no1 (configuration not stated)	1	8	-14	-6	13	-19	nt	nt
Cc1ccc(NC(=O)c2cc(N3C(=O)C=CC3=O)ccc2N2CCOCC2)cc1Cl	93*	-9	-13	-1	48*	30	68*	31
CCOC(=O)c1c(SCCN2CCCC2)n(-c2ccccc2)c(=S)n(-c2ccccc2)c1=O	100*	6	4	-7	78*	-29	93*	102*
CCOC(=O)c1ccc(Nc2nc(N)c3cc(OC)c(OC)cc3n2)cc1	47	-13	-54	-10	-44	-37	nt	nt	Mdm2 MdmX conf=61*
CC(=O)Nc1ccc(Sc2ccc([N+](=O)[O-])o2)cc1	97*	-50*	37	95*	91*	90*	94*	103*
CCOc1ccc(OCc2cccc(C(=O)N/N=C/c3cccnc3)c2)cc1	-71	1	-26	-17	71*	-7	90*	-53
SMILES	Peg3 prom inh	KKLEB tox	TROY NFkB inh	TWEAK Fn14 block	HIF-2a inh	CF NFkB inh	HIF-2a inh conf	HIF-1a cs	others
COc1cc(O)c(C=Nc2ccccc2NS(=O)(=O)c2ccc(C)cc2)c(OC)c1	3	19	0	-5	4	-11	nt	nt
Cn1nnnc1Sc1ncnc2scc(-c3ccc(-c4ccccc4)cc3)c12	101*	-63*	4	78*	46*	88*	-26	101*
COc1ccc(OC)c(NC(=O)C2(C)CCN2Cc2ccc(SC)cc2)c1 (configuration not stated)	5	16	5	13	9	-7	nt	nt
CNC[C@@H](CC1CCCCC1)NC[C@H](CC(C)C)NCCc1cccc(C(F)(F)F)c1	99*	-72*	12	-101	32	50	nt	nt	Mdm2 MdmX conf=103*
CCC(C)C(=O)C(=O)N1CCC(n2nccc2NC(=O)CCOc2ccccc2)CC1 (configuration not stated)	-39	-7	-39	8	-36	11	nt	nt
CCOC(=O)c1ccc(S(=O)(=O)N2CCN(c3ccccn3)CC2)cc1	9	-10	8	1	0	22	nt	nt
COCOCCn1cc(CN2CCS(=O)(=O)N(Cc3ccc(-c4cccc(CO)c4)cc3)C(C(C)C)C2=O)nn1 (configuration not stated)	-4	2	2	-1	8	-20	nt	nt
COc1cc(NCCCC(C)N)c2ncccc2c1 (configuration not stated)	45	-10	-10	25	84*	-12	19	90*
COc1ccc(-c2cc(=O)c3cc(O)ccc3o2)cc1	-365	1	-86	-31	-213	-51	nt	nt
COc1ccc(Cn2c(SCc3ccc(C)cc3)nc3cc(OC)c(OC)cc3c2=N)cc1Cl	99*	-94*	27	-2	91*	96*	60*	105*	Mdm2 MdmX conf=103*
O=C(COc1ccc(F)c(Cl)c1)NC(=O)NC1CCCC1	-54	-16	-51	-6	-73	-6	nt	nt
COc1ccc(CNC(=S)NC2CCCC2)cc1	8	-2	10	13	2	-21	nt	nt
CC(C)C[C@@H](CN)NC(=O)c1nc[nH]c1C(=O)N[C@@H](CC(C)C)C(=O)CNC[C@H](C)NC(=O)c1nc[nH]c1C(=O)N[C@@H](C)C(=O)O	-5	2	-16	6	9	-2	nt	nt
CC1CC2c3cccc(C(=O)O)c3C(=O)N2c2ccc(Cl)cc21 (configuration not stated)	-1	11	9	-8	11	-8	nt	nt
CCCCCCCCCCCCCCCC[N+](C)(C)CCl	100*	-33	3	-27	54*	41	39	75*
COc1ccc(OCc2cccc(C(=O)Nn3cc([N+](=O)[O-])cn3)c2)cc1	-135	-10	-26	-8	62*	2	84*	-47

Compound activity as filed in PubChem.
